High-throughput results: PubChem, National Center for Advancing Translational Sciences (NCATS)
An excerpt weighted towards active compounds, which were near 7.4% of everything screened.
SMN2 splice up – enhancers of SMN2 splice variant expression; HEK293 SMN2-luciferase splicing reporter, luminescence, 30-36 h; Potency, µM (highest dose often 46.1 µM), without a hit: top-dose activity change, positive = activation, hits mostly activators; actives 2.8% (n = 210,000); AID 1458; also: % of control where 0% means no effect; nearly all actives have a fitted effect of over 55% in size
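HEK293 cells carry an SMN2 minigene-luciferase reporter in which exon 7 inclusion puts luciferase in frame. Cells were seeded at 2000 cells/well, attached for 10-12 hours, then exposed to compounds for 30-36 hours at 37C before ONE-Glo luminescence.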
Rab9 promoter act – Rab9 promoter activation; Huh7 Rab9 promoter-luciferase reporter, luminescence, 24 h; Potency, µM (titrated, usually from 9.22 µM), for the others: top-dose activation, negative = inhibition, most hits filed as activators; actives 2.8% (n = 320,000); AID 485297; also: % of control where 0% means no effect; nearly all actives have a fitted effect of over 60% in size
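Steps: seed 1500 Huh7 Rab9-luc cells per well, rest 2 h at 37 °C; add compound in DMSO; incubate 24 h; add luciferase reagent, 10 min ambient; read luminescence.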
NPC1 prom act – NPC1 promoter activation; Huh7 NPC1 promoter luciferase reporter, 24 h; Potency, µM (titrated, usually from 9.22 µM), inactives show at the highest dose activation, hits mostly activators; actives 2.4% (n = 320,000); AID 485313; also: % of control where 0% means no effect; nearly all actives have a fitted effect of over 60% in size
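Luciferase expression driven by the NPC1 promoter was measured in stably transfected Huh7 cells after a 24 h compound incubation, using a luciferase reagent and a luminescence read.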
ELG1 genotoxic – inducers of genotoxicity in HEK293T ELG1-luciferase cells; HEK293T ELG1-luciferase reporter, luminescence, 16 h; Potency, µM (series often up to 46 µM), for inactives: at the top dose activity change, positive = activation, hits mostly activators; actives 1.3% (n = 330,000); AID 504466; also: % of control where 0% means no effect; nearly all actives have a fitted effect of over 60% in size
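Genotoxic stress is detected as increased luminescence from luciferase-tagged ELG1 in HEK293T cells, measured with ONE-Glo after a 16 hr treatment at 37 °C.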
p53 reactivator – restores transcriptional activity of mutant p53 | H1299 p53-A138V BP100-luciferase reporter, luminescence, 24 h | Potency, µM (highest dose often 92.2 µM), without a hit: at the top dose activity change, positive = activation, actives largely listed as activators | actives 0.063% (n = 320,000) | AID 504706; also: % of control where 0% means no effect; nearly all actives have a fitted effect of over 45% in size
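p53-null H1299 cells stably carrying temperature-sensitive p53-A138V and a BP100-luciferase reporter were pinned with compounds (4-point, 1:5 series) and held 24 hrs at 37 deg C. Luminescence was read 10 min after detection reagent.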
FLuc counter – counter-screen for miR-21 project: firefly luciferase inhibitors or activators. P08659. purified FLuc, Km substrates, luminescence inhibition. Potency, µM (top dose mostly 57.5 µM), for the others: at the top dose activity change, negative = inhibition, actives largely listed as inhibitors. actives 6.9% (n = 360,000). AID 588342;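 also: plate controls were vehicle for no effect and reference inhibitor for full effect; nearly all actives have a fitted effect of over 55% in size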
Target sequence (P08659 whole entry, looked up): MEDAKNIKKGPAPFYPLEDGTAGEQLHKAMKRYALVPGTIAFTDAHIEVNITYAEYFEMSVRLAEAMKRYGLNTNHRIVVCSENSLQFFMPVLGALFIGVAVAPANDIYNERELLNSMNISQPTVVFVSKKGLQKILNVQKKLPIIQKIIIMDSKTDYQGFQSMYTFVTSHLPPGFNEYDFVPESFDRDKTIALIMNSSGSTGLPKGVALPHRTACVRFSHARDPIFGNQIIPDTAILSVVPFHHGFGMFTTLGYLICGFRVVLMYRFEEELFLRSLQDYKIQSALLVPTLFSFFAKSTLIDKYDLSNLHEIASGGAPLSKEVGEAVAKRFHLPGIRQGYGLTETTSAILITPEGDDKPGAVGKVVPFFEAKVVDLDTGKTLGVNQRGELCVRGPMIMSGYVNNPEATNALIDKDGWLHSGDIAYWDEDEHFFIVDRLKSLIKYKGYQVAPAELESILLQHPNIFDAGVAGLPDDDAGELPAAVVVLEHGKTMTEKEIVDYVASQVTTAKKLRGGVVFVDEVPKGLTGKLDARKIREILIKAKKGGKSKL
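Purified P. pyralis luciferase (10nM final) with 10uM D-luciferin and 10uM ATP (Km levels) in 50mM Tris acetate pH 7.5, 10mM Mg acetate, 0.01% Tween-20, 0.05% BSA; qHTS 6-point titration, ~60 µM downward; luminescence read.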
Numbers without * were called inactive; ? = inconclusive; / = no result given; [ ] = remark or other dose. Calls follow the shape of the dose curve; as a rule, active = well fitted curve in the direction sought with a large enough effect; inconclusive = small, poorly fitted or top-dose-only effect, or another doubt; inactive = no such curve, though single readings can be large; an effect the other way counts as inactive or inconclusive. Potency is read from the fitted curve at half-maximal effect.

SMILES	SMN2 splice up	Rab9 promoter act	NPC1 prom act	ELG1 genotoxic	p53 reactivator	FLuc counter
CC(=O)Nc1cc(C(=O)OCC(=O)c2ccc(C)cc2)ccc1C	?	2.2µM*	4µM*	?	28µM*	6µM*
O=C(N/N=C/c1ccccc1OC(F)F)c1cc(-c2ccncc2)nc2ccccc12	-18%	-14%	-19%	1%	-4%	?
Nc1ccc2nc(-c3cccc(-c4nc5ccc(N)cc5[nH]4)n3)[nH]c2c1	/	3%	1%	-4%	-4%	9.5µM*
Cc1ccc(NC(=O)[C@@H](c2ccccc2)N2Cc3ccccc3C2=O)cc1	12%	/	/	/	/	-17%
CN=c1scc(-c2ccccc2F)n1/N=C/c1ccc[nH]1	-110%	-30%	-41%	-17%	-10%	0.027µM*
COc1ccc(N2CCN(C(=O)COC(=O)CCOc3ccc(C(C)(C)C)cc3)CC2)cc1	/	-2%	0%	1%	-6%	-1%
Cc1cc(SCC(=O)c2ccc(Br)cc2)cc(C)[o+]1	0%[9.22 µM]	/	/	/	/	/
CCSc1nnc(NC(=O)c2ccc(C)o2)s1	16µM*	?	?	18µM*	26%	17µM*
Cc1ccnc(N/N=C/c2ccccc2)n1	13µM*	1.3µM*	2.5µM*	?	?	7.6µM*
CCC(=O)O[C@@]1(C(=O)CCl)C(C)CC2C3CCC4=CC(=O)C=C[C@@]4(C)[C@]3(F)C(O)C[C@]21C (some centres undefined)	4%	/	/	/	/	/
CC(C)C(=O)N1c2nc(C(C)C)nn2C2(CCCCC2)[C@@H]2CCCC[C@@H]21	/	/	/	/	/	-8%
CCOC(=O)CC(NC(=O)N1CCC(CN2CCC(C)CC2)CC1)c1ccccc1 (centres undefined)	/	/	/	/	/	4%
COC(=O)C1CN(C(=O)COc2ccc(Cl)c(C)c2)c2ccccc2O1 (centres undefined)	/	-8%	-1%	-6%	-1%	-10%
Cc1cccc(OCC(=O)Nc2ccc(-c3nc4ccccc4o3)cc2)c1C	?	/	/	/	/	1%
CCN(CC)C(=O)C1CCCN(c2ncnc3c2cnn3-c2ccc(Cl)cc2)C1 (centres undefined)	/	-5%	-8%	-10%	0%	17µM*
NS(=O)(=O)c1cc(C(=O)NNC(=O)c2ccc3c(c2)OCO3)ccc1Cl	/	/	/	11%	2%	/
Cc1ccc(NC(=O)C2CCN(S(=O)(=O)c3cccc4nonc34)CC2)c(Cl)c1	8%	/	/	/	/	-7%
O=[N+]([O-])c1cccc(-c2nnc(-c3ccc4c(c3)OCO4)o2)c1	11µM*	2.2µM*	2.5µM*	?	?	2.7µM*
Cc1cc(C)n(C(C)CNS(=O)(=O)c2ccc(Cl)cc2)n1 (centres undefined)	/	-4%	1%	0%	3%	2%
Cc1ccccc1CNC(=O)C1CCN(c2nnc(-n3c(C)ccc3C)s2)CC1	-4%	/	/	/	/	-8%
O=C(Nc1nnc(-c2ccccc2F)s1)c1cccnc1	?	2µM*	2.2µM*	?	6%	9.5µM*
NS(=O)(=O)c1ccc(NC(=O)COC(=O)c2ccc3c(c2)OCCO3)cc1	18%	1%	1%	-3%	0%	6%
CCC(C)Nc1ncnc2c1cnn2Cc1ccc(Cl)cc1 (centres undefined)	-13%	-3%	-4%	-6%	1%	-1%
CCc1ccc2c(COC(=O)c3n[nH]c4ccccc34)cc(=O)oc2c1	?	?	?	?	11%	5.4µM*
CCOC(=O)C1=C(CS(=O)(=O)c2ccc(C)c(C)c2)NC(=O)NC1c1ccccc1OCC (centres undefined)	-5%	/	/	/	/	5%
SMILES	SMN2 splice up	Rab9 promoter act	NPC1 prom act	ELG1 genotoxic	p53 reactivator	FLuc counter
CCOC(=O)c1c(S(=O)(=O)NCC(=O)Nc2ccc(F)cc2)c(C)n(C)c1C	/	-3%	0%	-1%	10%	2%
Oc1oc(-c2ccccc2)nc1/C=N/c1nccs1	?	12%	2%	2%	?	12µM*
COc1ccc(-c2nc(SC)n(C(=O)c3ccco3)n2)cc1	?	24%	4%	?	?	?
Oc1ccc2ccccc2c1C=Nc1ccccc1Br	/	2%	-4%	0%	0%	11µM*
O/C(=C\c1nc2ccccc2nc1/C=C(\O)c1ccccc1)c1ccccc1	?	4.5µM*	3.2µM*	-7%	0%	1.1µM*
N#C/C(=C/c1ccc(O)c(O)c1)c1nc2ccccc2[nH]1	/	-5%	0%	18%	18%	6.7µM*
COc1ccc(C(=O)N2CCc3cc(OC)c(OC)cc3C2COc2ccccc2OC)cc1 (centres undefined)	/	/	/	/	/	1%
CSc1ccccc1OCc1cc(C(=O)N2CCN(c3ncccn3)CC2)no1	/	-4%	1%	17%	-7%	1%
CCOc1ccc2nc(NC(=O)/C=C/c3ccc4c(c3)OCO4)sc2c1	-21%	-1%	-3%	15%	17%	-2%
CCc1ccc(C(O)(CNCc2ccccc2)c2ccccc2)cc1 (centres undefined)	/	-1%	2%	-7%	3%	-4%
Cc1ccc(NCc2nc3ccccc3n2CCOc2ccccc2)cc1	12%[1.84 µM]	2.5µM*	4.5µM*	?	?	8.5µM*
Cc1ccc2nc(-c3cccc(N)c3)[nH]c2c1	2.2µM*	1.6µM*	0.79µM*	?	?	0.95µM*
O=C(O)COc1ccc(/C=C/c2nc3ccc([N+](=O)[O-])cc3s2)cc1	/	4%	7%	3%	12%	4.8µM*
COc1cc2c(cc1OC)C(c1ccc(N)cc1)=NNC(=O)C2	21%	/	/	/	/	/
COc1ccccc1-n1cnc2cc(NCc3ccccc3O)ccc21	/	13%	-2%	6%	13%	?
O=C(COC(=O)C12CC3CC(CC(O)(C3)C1)C2)Nc1ccc(Br)cc1F	/	3.5µM*	?	?	?	/
Cc1ccc(NC(=O)N/C=C/c2ccco2)cc1	14µM*	2.8µM*	2.8µM*	?	13%	?
COc1ccc(OC)c(NC(=O)CSc2nnc(-c3cnccn3)n2C)c1	/	-4%	-5%	1%	-1%	0%
Nc1nc2c(s1)CC(c1ccccc1)CC2 (centres undefined)	-16%	0%	4%	2%	8%	24µM*
COc1ccccc1NC(=O)c1cc(=O)[nH]c2ccccc12	/	11%	11%	-1%	?	-3%
COc1cccc(Nc2nc(-c3sc(N)nc3C)cs2)c1	?	?	25%	?	27%	13µM*
Nc1nc(Nc2ccc(Cl)cc2)nc2ccccc12	/	0.5µM*	0.63µM*	?	?	0.43µM*
Cc1cc(C)c2cc3c(N)c(C(=O)N4CCOCC4)sc3nc2c1	/	?	?	8%	-3%	11µM*
CCOc1ccc(N=CC2=C(O)CC(C)(C)CC2=O)cc1	-10%	-2%	-2%	?	19%	24µM*
CCCc1ccc(OCc2ccc(C(=O)NN)o2)c(OC)c1	/	?	2.2µM*	12%	7%	-16%
